In the library only some 2.8% were active in any assay of this set; here they are far more common.
TNF necrop inh: blocks TNF-alpha induced death of Jurkat FADD-/- cells. Jurkat FADD-/- TNF necroptosis rescue, ATP luminescence, 24 h; 0 = TNF only, 100 = no-TNF cells. activation (protection from cell death), % at 10 µM. actives 0.068% (n = 220,000). AID 463075;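 active = activation, meaning protection from cell death, of at least 50% relative to plate controls; inactive = activation below 50%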;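 note: necroptosis triggered by 40 ng/mL TNF-alpha added together with compound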
Mcl1 Noxa PPI: Mcl-1/Noxa interaction inhibition; Q07820; TR-FRET Mcl-1/Noxa peptide binding, 2 h; inhibition, % at 21.7 µM; actives 1.5% (n = 220,000);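 active = compounds that cut the protein-peptide binding signal by more than 50% relative to plate controls in a single-dose test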;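 note: His-tagged Mcl-1 with rhodamine Noxa BH3 peptide and terbium anti-His antibody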
Target sequence (Q07820 whole entry, looked up): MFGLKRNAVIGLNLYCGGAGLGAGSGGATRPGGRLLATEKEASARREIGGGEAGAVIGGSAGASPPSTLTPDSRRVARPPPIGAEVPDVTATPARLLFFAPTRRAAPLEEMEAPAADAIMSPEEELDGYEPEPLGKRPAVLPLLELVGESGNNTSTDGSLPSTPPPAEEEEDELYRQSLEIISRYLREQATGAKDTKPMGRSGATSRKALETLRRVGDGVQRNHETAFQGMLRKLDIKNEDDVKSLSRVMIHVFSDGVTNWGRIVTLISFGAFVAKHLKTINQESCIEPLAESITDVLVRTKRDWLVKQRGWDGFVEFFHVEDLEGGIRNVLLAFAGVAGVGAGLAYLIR
m-calpain inh: calpain II (pig) inhibition. purified calpain II, fluorogenic peptide substrate, 30 min. inhibition, % at 16 µM. actives 0.37% (n = 220,000). AID 1236;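 active = inhibition above about 50%, limit read from the data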
Bim-Mcl-1: human Bim-Mcl-1 interaction inhibition; actives 0.1% (n = 190,000); inhibition, % at 10 µM; Q07820; Bead-based flow cytometry, Bim peptide-Mcl-1 binding; in the data active = inhibition above about 40%
Mcl1 Bid PPI: Mcl-1/Bid interaction inhibition; TR-FRET Mcl-1/Bid-Dy647 peptide binding, 1536-well; inhibition, % at 21.7 µM; actives 0.97% (n = 220,000); AID 1021;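 active = compounds that cut the binding signal by more than half at the single screening dose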;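 note: His-tagged Mcl-1 with europium anti-His antibody binding Bid BH3 peptide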
zVAD death inh: L929 zVAD cell death inhibition | actives 0.38% (n = 220,000) | viability rescue, % at 10 µM | L929 zVAD necroptosis rescue, ATP luminescence, 24 h; with zVAD 60 µM;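 active = activation, scaled between plate controls, above about 75%, limit read from the data; inactive = activation under that limit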
Of the large screens only hits and unclear results are named; the others gave an inactive call.

Cc1cc(NC(=O)c2ccoc2C)no1	none
CCN(CC)c1ccc(/C=C2/C(=O)c3ccc(C(=O)O)cc3C2=O)cc1	Mcl1 Noxa PPI 58 (no result: Bim-Mcl-1)
Cc1ccc(C(C)C)c(OCc2ccc(C(=O)N/N=C/c3ccc(C(=O)O)cc3)cc2)c1	none (no result: Bim-Mcl-1)
CCCCCCCc1nc2c(=O)[nH]c3ccccc3c2o1	none (no result: Mcl1 Noxa PPI, m-calpain inh, Bim-Mcl-1, Mcl1 Bid PPI)
COc1ccccc1C(=O)O/N=C(/C)c1ccc(N2C(=O)C3CCCCC3C2=O)cc1 (centres undefined)	m-calpain inh 54.1
Cc1cc(C)nc(/N=C(\N)N2CCc3ccccc32)n1	Bim-Mcl-1 49.0
Cc1ccc(S(=O)(=O)n2[nH]c(=O)c(CCO)c2C)cc1	none
O=C1NC(=NCc2ccccc2)S/C1=C/c1ccc(O)cc1	none
O=C(COC(=O)c1cncc(Br)c1)NCc1ccco1	Mcl1 Noxa PPI 56
Cc1cc(C)c2sc(NC(=O)c3ccc(N4C(=O)CCC4=O)cc3)nc2c1	none (no result: Bim-Mcl-1)
COc1cc(/C=N/N(C)S(=O)(=O)c2ccc(C)cc2)cc([N+](=O)[O-])c1O	none (no result: Bim-Mcl-1)
CCOCC(=O)N1CCN(c2ccc([N+](=O)[O-])cc2)CC1	none
N#CC1=C(N)NC(SCc2ccc(F)cc2)=C(C#N)C12CCCCC2	m-calpain inh 65.9
O=C(/C(=N/N=C/c1ccc(O)c(O)c1O)c1ccccc1)c1ccccc1	Mcl1 Noxa PPI 51.8
COc1ccc(/C=C2\SC(=S)N(CC3CCCO3)C2=O)cc1 (centres undefined)	none (no result: Bim-Mcl-1)
CCOCCCNCc1ccc(OC)c(OC)c1	none
CCNC(=O)CSc1nnc(-c2cc(-c3ccc(Cl)cc3)nc3ccccc23)o1	none
Cc1ccc(C(=O)N/C(=C\c2ccc(Cl)cc2)C(=O)NCCCN2CCOCC2)cc1	none
C=C1C(=O)[C@@]23[C@H](O)C[C@@H]4C(C)(C)CC[C@H](O)[C@]4(C)[C@@H]2C[C@H](O)[C@@H]1[C@H]3O	Mcl1 Bid PPI 80
CCOC(=O)/C=c1\s/c(=C\c2ccc3cc(OC)ccc3c2)c(=O)n1CC(=O)NCc1ccc2c(c1)OCO2	none
CCN(CC)CCC(C)OC(c1ccccc1)c1ccccc1 (centres undefined)	none
CCOC(=O)C1(Cc2ccc(OC)cc2)CCN(C(=O)[C@@H]2CCCN2C(C)=O)CC1	none (no result: Bim-Mcl-1)
CC1=C(C(=O)OCc2ccccc2)C(c2cccs2)N2C(=O)CCSC2=N1 (centres undefined)	m-calpain inh 60.6
CCCCC(=O)Nc1cccc(NC(=S)NC(C)=O)c1	none
CNc1ccc(Br)cc(C(=O)/C=C/c2ccc(OC)cc2)c1=O	Mcl1 Noxa PPI 62.6
COc1cc(OC)c(OC)cc1CN1CCc2ccccc2C1	Mcl1 Bid PPI 55.1
O=C(Nc1ccc(Br)cc1)c1cccn1-c1ncc(C(F)(F)F)cc1Cl	none
CC(C)(C)C1CCc2c(C(=O)NNC(=O)CCC(=O)O)csc2C1 (centres undefined)	Mcl1 Noxa PPI 104.1
COC(=O)c1ccc(COC(=O)c2ccc(CS(=O)(=O)c3ccc(C)cc3)cc2)cc1	Mcl1 Bid PPI 81
COc1cc(C(=O)OCC(=O)NCc2ccco2)cc(OC)c1OC	none
C=CCc1cccc(/C=N/NC(=O)CCC(=O)Nc2ccc(C)cc2)c1O	none
Cn1c(=O)c2c(nc(SCC(=O)c3ccccc3F)n2C)n(C)c1=O	none
O=C(NCc1ccco1)c1ccc(N2CCCC2=O)cc1	none
CCN(CC)c1ccc(NC(=O)c2cncc(Br)c2)cc1	Mcl1 Noxa PPI 58
CC(C)(C)n1nnnc1C(c1ccccc1)N1CCc2ccccc2C1 (centres undefined)	none
CCC(=O)NC1(C(F)(F)F)C(=O)Nc2c1c(=O)[nH]c(=O)n2CC(C)C (centres undefined)	none (no result: Bim-Mcl-1)
CC1(c2ccc([N+](=O)[O-])c(CS(=O)(=O)c3ccccc3)c2)OCCO1	none
CCOc1ccc(-n2c(SCC(=O)Nc3ccccc3C)n[nH]c2=O)cc1	Mcl1 Bid PPI 65
COCCN(C(=O)CNC(=O)c1cccs1)C(C(=O)NC(C)(C)C)c1ccccc1 (centres undefined)	none
O=C(NCC1CCCO1)c1ccc(Oc2ccc([N+](=O)[O-])cc2Cl)cc1 (centres undefined)	none
CCNc1ccc(Br)cc(C(=O)/C=C/c2ccc(Cl)cc2Cl)c1=O	Mcl1 Noxa PPI 95.6
Cc1ccc(NC(=O)CN2C(=O)N/C(=C/c3cc(C)n(-c4cccc(C(=O)O)c4)c3C)C2=O)cc1	Mcl1 Noxa PPI 73.4
Cc1cc(N/N=C/c2ccc(O)cc2)nc(NS(=O)(=O)c2ccccc2)n1	Mcl1 Noxa PPI 53.5
CN1CCN(C(=O)CSc2nc(-c3cccs3)ccc2C#N)CC1	Mcl1 Noxa PPI 56
COc1ccc(CNc2nc3c(c(=O)n(Cc4ccc(F)cc4)c(=O)n3C)n2C)cc1	m-calpain inh 80
CN1CCN(C(=S)NC(=O)c2ccc(Cl)cc2)CC1	Mcl1 Noxa PPI 68
C=CCNc1nc2c(c(=O)[nH]c(=O)n2C)n1Cc1cccc(C)c1	none
Cc1ccc(C)c(NS(=O)(=O)c2ccc3[nH]c(=O)[nH]c3c2)c1	none (no result: Bim-Mcl-1)
CN(C)c1ccc(-n2cccc2)cc1	Mcl1 Noxa PPI 62.4 (no result: Bim-Mcl-1)
O=[N+]([O-])c1ccc(Nc2ccccc2F)nc1	TNF necrop inh 72.9
O=C(Nc1ccc2c(c1)OCCO2)c1ccccc1F	none
COc1cc(/C=N/NC(=O)c2ccc([N+](=O)[O-])cc2Cl)cc(Br)c1O	Mcl1 Noxa PPI 82
COc1ccc(CN2CCN(C(=O)c3cc(OC)c(OC)c(OC)c3)CC2)cc1OC	none
O=C(NCc1ccncc1)C(=O)N/N=C/c1ccccn1	none
Cc1nc(C)n(CC(O)COc2ccc3c(c2)CCC3)n1 (centres undefined)	Mcl1 Bid PPI 92
CCc1nnc(NC(=O)CSc2ccc(-c3ccco3)nn2)s1	Mcl1 Noxa PPI 59
COc1ccc(C2CC(c3ccccc3)Nc3nc(N)nn32)cc1 (centres undefined)	Mcl1 Bid PPI 71
NC(=O)C1CCN(C2=C(Cl)C(=O)c3ccccc3C2=O)CC1	Mcl1 Noxa PPI 88
c1ccc2oc(-c3ccc(Nc4nc(N5CCCC5)nc(N5CCOCC5)n4)cc3)nc2c1	none
CCn1c(SCC(=O)N/N=C/C=C/c2ccco2)nnc1-c1ccccc1	none
CCOC(=O)C1CCCN(c2c(N3CCN(c4cccc(Cl)c4)CC3)c(=O)c2=O)C1 (centres undefined)	Mcl1 Bid PPI 86.1
CCCc1ccc(OCc2nc(-c3ccc(NC(=O)c4ccco4)cc3)no2)cc1	Mcl1 Bid PPI 60
CN(C)c1ccc(NC(=O)c2cccc(N3C(=O)CCC3=O)c2)cc1	Mcl1 Noxa PPI 63.9
CCOc1ccc2nc(SC3CC(=O)N(c4ccc(OC)cc4OC)C3=O)sc2c1 (centres undefined)	none
CSc1ccccc1NC(=O)CNCCCN1CCOCC1	Mcl1 Bid PPI 89 (no result: Bim-Mcl-1)
